Sampled rows, rich in hits. Any-hit rate of the full collection: about 0.33%.
GLS inh = qHTS for Inhibitors of Glutaminase (GLS). GLS enzymatic activity, qHTS titration. Potency, µM (series often up to 45.5 µM), for inactives: top-dose activity change, negative = inhibition, actives largely listed as inhibitors. Glutaminase kidney isoform, mitochondrial (Homo sapiens), O94925. AID 624170, 2012. 0.21% of 410,000 active
Target sequence (O94925 whole entry, looked up, canonical isoform): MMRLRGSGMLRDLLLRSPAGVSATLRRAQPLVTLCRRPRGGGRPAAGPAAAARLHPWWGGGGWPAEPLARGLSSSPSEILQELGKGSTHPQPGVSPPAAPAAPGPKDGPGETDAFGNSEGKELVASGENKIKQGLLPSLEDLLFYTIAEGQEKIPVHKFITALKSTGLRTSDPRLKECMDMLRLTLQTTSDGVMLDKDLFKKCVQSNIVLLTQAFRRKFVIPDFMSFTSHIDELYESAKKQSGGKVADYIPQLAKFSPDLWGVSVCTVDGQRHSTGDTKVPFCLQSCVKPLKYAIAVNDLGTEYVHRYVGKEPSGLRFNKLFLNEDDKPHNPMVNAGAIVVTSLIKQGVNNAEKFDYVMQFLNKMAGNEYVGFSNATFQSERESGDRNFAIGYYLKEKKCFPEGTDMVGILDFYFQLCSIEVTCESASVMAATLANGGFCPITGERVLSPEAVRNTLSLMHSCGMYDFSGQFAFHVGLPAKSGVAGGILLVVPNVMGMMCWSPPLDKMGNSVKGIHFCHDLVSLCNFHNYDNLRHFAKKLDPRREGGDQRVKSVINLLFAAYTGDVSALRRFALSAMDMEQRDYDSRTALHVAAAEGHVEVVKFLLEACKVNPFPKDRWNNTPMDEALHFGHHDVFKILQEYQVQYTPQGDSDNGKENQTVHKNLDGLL
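Human kidney-isoform GLS in 45 mM KH2PO4 pH 8.2, 0.02% Tween-20, with compound, started with 1mM L-Glutamine (added stock). Glutamate oxidase/HRP/Amplex red coupled fluorescence read at start and after 30 min at RT.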
Pin1 inhibitor = qHTS Assay to Find Inhibitors of Pin1. AID 504891, 2011. Potency, µM (top dose mostly 115 µM), inactives show top-dose activity, negative = inhibition, most hits filed as inhibitors. Pin1 FP peptide displacement, HiFluor488, 10 min. 0.009% of 390,000 active; active = well fitted inhibition curve with a large enough effect in the polarisation, with a control signal flat, not every such curve was filed as active; inconclusive = small, poorly fitted or top-dose-only effect, or effect the other way, or a change in a side signal; inactive = no such curve, though single readings can be large or run the other way; the % refers to the polarisation
IDH1 R132H inh = qHTS for Inhibitors of mutant isocitrate dehydrogenase 1 (IDH1): qHTS; IDH1-R132H enzyme, NADPH consumption, diaphorase/resazurin fluorescence; Potency, µM (top dose mostly 76.6 µM), for inactives: top-dose activity change, negative = inhibition, hits mostly inhibitors; 0.093% of 390,000 active; Isocitrate dehydrogenase [NADP] cytoplasmic (Homo sapiens), O75874; also: nearly all actives have a fitted effect of over 65% in size
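IDH1-R132H (0.5 ug/mL dispensed) in pH 7.5 Tris buffer was preincubated 30 min with compound, then given a substrate mix of 0.016 mM NADPH and 2 mM alpha-KG for 80 min at room temperature; remaining NADPH was read by diaphorase/resazurin fluorescence.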
PGK inhibitor = qHTS Assay to Find Inhibitors of Phosphoglycerate Kinase | Potency, µM (highest dose often 57.5 µM), inactives show at the highest dose activity change, negative = inhibition, actives largely listed as inhibitors | PGK/GAPDH coupled, Kinase-Glo luminescence, 60 min | 0.043% of 380,000 active | AID 602233, 2012 | Phosphoglycerate kinase, glycosomal (Trypanosoma brucei brucei), P07378; also: nearly all actives have a fitted effect of over 60% in size
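Recombinant glycosomal PGK reaction used 1,3-bisphosphoglycerate generated in-well by GAPDH (100nM final) in 100mM TEA pH 7.6, 5mM MgCl2, 0.01% Tween-20. After 60 minutes at room temperature, ATP was read by Kinase-Glo Plus luminescence end-point.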
Active calls of the source: *; i = inactive; ? = inconclusive; . = not tested or not shown. Unless noted, calls follow the shape of the dose curve; as a rule, active = well fitted curve in the direction sought with a large enough effect; inconclusive = small, poorly fitted or top-dose-only effect, or another doubt; inactive = no such curve, though single readings can be large; an effect the other way counts as inactive or inconclusive. % is scaled to controls: 0 for no effect and ±100 for the full control effect; potency is read from the fitted curve at half-maximal effect.

SMILES | GLS inh | Pin1 inhibitor | IDH1 R132H inh | PGK inhibitor
Nc1ccc(OC(=O)Nc2ccc(O)cc2)cc1 | 14.1µM* | -1.5% | 11.6% | -2.4%
Oc1ccc(N=C/C=C/c2cccc(Br)c2)cc1-c1nc2ccccc2s1 | 14.1µM* | -5.4% | 2.3% | -6.4%
Cc1ccc(NS(=O)(=O)c2cc3c(cc2C)NC(=O)CO3)cc1C | . | -1.0% | . | .
CSCCC(NC(=O)[C@H](Cc1c[nH]c2ccccc12)NC(=O)CNC(=O)[C@H](CCSC)NC(=O)[C@H](Cc1ccc(OS(=O)(=O)O)cc1)NC(=O)[C@@H](N)CC(=O)O)C(=O)N[C@@H](CC(=O)O)C(=O)N[C@@H](Cc1ccccc1)C(N)=O (stereo not given in full) | -20.4% | . | . | .
CC1(C)Cc2c(cnn2-c2ccc(F)cc2)C(NC(=O)C2=NNC(=O)CC2)C1 (stereo not given) | 15.8µM* | -7.4% | 0.0% | -3.5%
CCOc1ccc(S(=O)(=O)Nc2ccc(C(=O)N3CC(C)OC(C)C3)cc2)cc1 (stereo not given) | 2.0% | -0.3% | 6.4% | i
CCOC(=O)c1ccc(-n2cnc3c(c2=N)C(c2cccc(OC)c2)c2c(ccc4ccccc24)O3)cc1 (stereo not given) | . | 9.9% | . | .
CCOc1cc(Br)cc(/C=C2\SC(=Nc3ccccc3)NC2=O)c1O | 1.2% | 3.9% | 1.5% | -2.3%
Cc1cc(C(=O)c2ccccc2)cc(C)c1O | 4.6% | -5.2% | 2.9% | 1.9%
Cc1ccc(N(C(=O)c2snc(C(N)=O)c2N)C(CC(C)C)C(=O)NC2CCCC2)cc1 (stereo not given) | -2.1% | 1.4% | -5.2% | -9.2%
CCCc1cc(F)c(S(=O)(=O)N2CCN(S(=O)(=O)c3ccc4c(c3)OCCO4)CC2)cc1F | . | -0.4% | . | .
CO/N=C(\C(=O)N[C@@H]1C(=O)N2C(C(=O)[O-])=C(C[n+]3cccc4c3CCCC4)CS[C@H]12)c1csc(N)n1 | 6.31µM* | . | . | .
CC(C)Cn1c(SCC(=O)N2CCc3ccccc3C2)nc2cc(Cl)ccc2c1=O | -3.4% | 3.6% | ? | -11.9%
Cn1c(N2CCOCC2)nc2c1c(=O)n(Cc1ccc(Cl)cc1)c(=O)n2C | 12.6µM* | 0.4% | -6.8% | -0.6%
Cc1ccc(C)n1/N=C1/NC(=O)CS1 | 10µM* | ? | -2.9% | ?
COCc1cc(=O)n2[nH]c(N)nc2n1 | 8.91µM* | 6.1% | 0.0% | 1.6%
CCCC(=O)O[C@]1(C(=O)COC(=O)CC)[C@@H](C)C[C@H]2[C@@H]3CCC4=CC(=O)C=C[C@@]4(C)[C@@]3(F)[C@H](O)C[C@@]21C | -20.4% | . | . | .
COCc1cc(=O)n2[nH]c(SC)nc2n1 | 0.5% | -3.6% | 15.4% | -0.7%
O=C1CCCC2=C1C1(CCS(=O)(=O)C1)N=C(Nc1nc3ccccc3o1)N2 (stereo not given) | . | -1.7% | . | .
CCOc1cc(C2c3c(-c4ccccc4)n[nH]c3C(=O)N2c2ccc(C(=O)O)cc2)ccc1O (stereo not given) | ? | -10.8% | -7.1% | -5.5%
Cc1cc(Cl)ccc1N1C(=O)CC(NNC(=O)c2cccnc2)C1=O (stereo not given) | 7.08µM* | 1.6% | 5.0% | 1.5%
Cn1c(=O)c(C(=O)c2ccccc2)nc2ccccc21 | 11.2µM* | 0.5% | 8.3% | -4.6%
COc1ccc2c(N)c(C(=O)NN)[nH]c2c1 | 12.6µM* | -1.4% | 1.6% | -0.2%
CON=C(C(=O)NC1C(=O)N2C(C(=O)O)=C(CSc3nc(=O)c(=O)[nH]n3C)CSC12)c1csc(N)n1 (stereo not given) | 17.8µM* | . | -8.1% | ?
Cc1ccc(Cn2c(C(C)Nc3nc(-c4ccc(C)cc4)cs3)nc3cc(Cl)c(Cl)cc32)cc1 (stereo not given) | 10µM* | 35.0% | 7.2% | ?
SMILES | GLS inh | Pin1 inhibitor | IDH1 R132H inh | PGK inhibitor
COc1cc(F)c(S(=O)(=O)N2CCN(S(=O)(=O)c3cccc(NC(C)=O)c3)CC2)c(F)c1 | . | 5.4% | . | .
O=[N+]([O-])c1ccc(N2CCN(c3ccc(O)cc3)CC2)cn1 | 10µM* | 1.4% | 3.4% | -1.4%
COc1ccc(C(C(=O)NC2CCCCC2)N(Cc2cccs2)C(=O)Cc2c[nH]c3ccccc23)cc1OC (stereo not given) | 5.1% | -2.4% | -1.5% | -2.8%
CC(C)CC(NC(=O)CNC(=O)C(Cc1ccc(O)cc1)NC(=O)C(CO)NC(=O)C(Cc1c[nH]c2ccccc12)NC(=O)C(Cc1cnc[nH]1)NC(=O)C1CCC(=O)N1)C(=O)NC(CCCN=C(N)N)C(=O)N1CCCC1C(=O)NCC(N)=O (stereo not given) | 35.4% | . | . | .
O=C(c1ccccc1)N1N=C(c2ccccc2)CC1c1ccccc1O (stereo not given) | 0.0% | 2.0% | 1.3% | -9.4%
Cc1ccc(C)c(N(C(=O)Cc2cccs2)C(C(=O)NC2CCCC2)c2ccc(C)o2)c1 (stereo not given) | -6.0% | 1.2% | -28.5% | 3.7%
c1ccc(-c2c(-c3ccccc3)n(Cc3ccco3)c3ncnc(NCCCn4ccnc4)c23)cc1 | -2.8% | ? | 29.3µM* | 4.3%
O=S1(=O)N=C(Oc2ccc(Br)cc2)c2ccccc21 | . | -1.4% | . | .
O=C1c2ccccc2C(=O)N1Cc1ccncc1 | . | -4.7% | . | .
CC1(C)Cc2c(cnn2-c2ccc(F)cc2)C(NC(=O)c2ccco2)C1 (stereo not given) | -15.7% | -0.5% | 5.2% | i
CC(Nc1nc(-c2ccc(F)cc2)cs1)c1nc2cc(Cl)c(Cl)cc2n1CCCO (stereo not given) | 7.4% | 15.5% | 13.5% | -9.5%
CCOc1cccc(/C=N/NC(=O)CC2C(=O)NN=C2C)c1O (stereo not given) | 5.62µM* | 0.7% | 7.4% | 1.1%
O=C(O)CN1C(=O)/C(=C\c2cn(-c3ccccc3)nc2-c2ccccc2)SC1=S | ? | 42.6µM* | -16.6% | -9.9%
COC(=O)c1ccc(Cn2ncc3c4sc(C)cc4n(C)c3c2=O)cc1 | . | 0.0% | . | .
Cc1[nH][nH]c(=O)c1C(c1ccc(O)c(Br)c1)c1c(C)[nH][nH]c1=O | 12.6µM* | 9.0% | -1.2% | 1.9%
CCc1ccc(NC(=O)C(C)Sc2nc(-c3ccco3)c(C#N)c(=O)[nH]2)cc1 (stereo not given) | 20µM* | -19.3% | -1.9% | -14.3%
Cn1c(N2CCC(C(N)=O)CC2)nc2c1c(=O)n(Cc1ccc(Br)cc1)c(=O)n2C | 12.6µM* | -1.0% | 0.0% | -4.7%
O=C(Nc1ccccc1)Nc1nc(Nc2cc(F)cc(F)c2)nc(NC2CCCC2)n1 | . | -11.5% | . | .
Cc1nn(-c2ccccc2)c(C)c1C1C(C#N)=C(N)Oc2n[nH]c(C)c21 (stereo not given) | 20µM* | -1.4% | 6.8% | 4.8%
CC(O)CNc1nc2c(c(=O)n(Cc3ccc(Br)cc3)c(=O)n2C)n1C (stereo not given) | 20µM* | -2.8% | -6.3% | i
O=C(c1ccccc1)c1ccc(O)c(O)c1O | 10µM* | -21.1% | 18.2% | ?
NNc1ccc([N+](=O)[O-])c2[nH][nH]c(=O)c12 | 7.94µM* | . | 1.2% | ?
CN(C)[C@H]1C(=O)C(C(=O)NCN2CCCC2)=C(O)[C@]2(O)C(=O)C3=C(O)c4c(O)cccc4[C@@](C)(O)[C@H]3C[C@@H]12 | 5.01µM* | . | . | .
O=C(O)c1cc2nccc(-c3ccco3)n2n1 | 11.2µM* | . | -4.9% | ?
O=S(=O)(Nc1ccc(O)c2ccccc12)c1cccs1 | 11.2µM* | 3.6% | 21.9% | 2.7%
Cc1ccc(-c2cc(C(=O)N3CCN(c4ccccc4O)CC3)c3ccccc3n2)cc1 | 7.08µM* | 3.3% | 1.1% | 4.5%
O=C1CCc2cc(S(=O)(=O)Nc3cc(F)cc(Cl)c3)c(F)cc2N1 | . | -0.4% | . | .
COc1ccc(/C=C2\CCc3c2nc2ccccc2c3C(=O)O)cc1OC | 11.2µM* | ? | 0.0% | -12.5%
